In all, about 410,000 compounds went through this assay and about 3,100 (0.76%) were called active. Where a call stands in place of a potency, no number is given. The sample holds actives, similar compounds and a random draw of the others, so the mix is not that of the screen. Calls come from the whole dose curve; as a rule, active = well fitted cell-killing curve with a large enough effect; inactive = no such curve, though single readings can be large or run the other way.
Assay: qHTS for Inhibitors of TGF-b: Cytotox Counterscreen
Conditions: HepG2 CAGA-GFP viability, ATP luminescence, 18 h; series mostly up to 46.1 µM
Summary of the method: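 HepG2 CAGA-GFP cells (1000/well, DMEM with 1% FBS) received compound, then TGF-beta at 500 pg/mL final, and were incubated 18 hours at 37 degrees C. Viability was read by CellTiter-Glo luminescence. Media-only wells were set as complete cell-killing and DMSO as no toxicity.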
Potency is the fitted concentration of half-maximal effect.

Row | Compound | Potency
1 | CCCSC(=S)NC1CCS(=O)(=O)C1 (stereo unspecified) | 11.2 µM (active)
2 | O=C(NCc1ccccc1)C(=O)NCC(c1ccco1)S(=O)(=O)c1ccc(Cl)cc1 (stereo unspecified) | inactive
3 | O=C1C[C@@H](c2ccc3ccccc3c2)N1S(=O)(=O)c1ccccc1[N+](=O)[O-] | inactive
4 | COc1ccc(-c2nc3sc(CCNC(=O)C(C)(C)C)c(C)n3n2)cc1 | inactive
5 | CCC1CCCCN1S(=O)(=O)c1ccc(NC(=O)c2cc(=O)c3ccccc3o2)cc1 (stereo unspecified) | inactive
6 | O=C(Nc1ccc2c(c1)OCO2)c1cc(-c2cccc(Cl)c2)on1 | inactive
7 | CCN(CCCCOC(=O)c1ccc(OC)c(OC)c1)C(C)Cc1ccc(OC)cc1 (stereo unspecified) | inactive
8 | CCOC(=O)c1c(S(=O)(=O)N2CCC(C(=O)NCc3ccccc3OC)CC2)c(C)n(C)c1C | inactive
9 | O=C(Nc1ccccc1Cl)N1CCC(CN2CCCCC2)CC1 | inactive
10 | O=C(Cn1nc(Cc2cccnc2)c2ccccc2c1=O)N1CCN(c2ccccc2F)CC1 | inactive
11 | Cc1ccc(C)c(S(=O)(=O)c2nnn3c2nc(N2CCOCC2)c2sccc23)c1 | inactive
12 | CCCCCCCCCCOC(=O)Cn1c(COc2cccc(OC)c2)[n+](C)c2ccccc21 | 20 µM (active)
13 | CC(C)Nc1nc(NCCOc2ccccc2Cl)c2sccc2n1 | inactive
14 | Oc1ccc(Cl)cc1C1C=C(c2ccc3c(c2)OCO3)NC(c2ccc(F)c(Br)c2)N1 (stereo unspecified) | inactive
15 | CCOC(=O)c1scc(-c2ccccc2)c1S(=O)(=O)Nc1ccccc1F | inactive
16 | CC(C)(C)c1ccc(C(=O)Nc2ccc3c(c2)CCCN3C(=O)c2cccs2)cc1 | inactive
17 | O=C(CN1c2ccccc2S(=O)(=O)c2ccccc21)Nc1cccc(C(F)(F)F)c1 | inactive
18 | CC1=C/C(=N\OS(=O)(=O)c2ccccc2)C=CC1=O | 12.6 µM (active)
19 | Cc1cc(C)cc(Nc2ncnc3onc(-c4ccc(F)cc4)c23)c1 | inactive
20 | NC(Cc1ccccc1)c1csc(Nc2cc(Oc3ccccc3)ncn2)n1 (stereo unspecified) | 31.6 µM (active)
21 | O=C(NCCc1ccccc1)c1cnc2sc(N3CCCC3)nn2c1=O | inactive
22 | CCOC(=O)c1c(NC(=O)c2ccc(S(=O)(=O)N3CCCC(C)C3)cc2)sc2c1CCN(C(C)C)C2 (stereo unspecified) | 10 µM (active)
23 | CCOc1ccc(Nc2c(S(=O)(=O)c3ccccc3)cnc3ccccc23)cc1 | inactive
24 | CCCCOc1ccc(CN2C(=O)C(=O)c3cc(Br)cc(C)c32)cc1OC | 15.8 µM (active)
25 | COc1ccccc1C(=O)N/C(=C/c1ccco1)C(=O)Nc1ccc(C(=O)O)cc1 | inactive
26 | NC(Cc1ccc(F)cc1)c1csc(Nc2nncc3ccccc23)n1 (stereo unspecified) | 15.8 µM (active)

Row | Compound | Potency
27 | CCCCC(=O)N(C)c1c(CC)nc2c(OCc3ccc(S(C)(=O)=O)cc3)cccn12 | inactive
28 | CC(C)OCCCn1c(SCC(=O)c2ccccc2)nc2c(sc3ccccc32)c1=O | inactive
29 | Cc1[nH]n(-c2ccc([N+](=O)[O-])cc2)c(=O)c1C=NCCN1CCN(C(=O)c2ccccc2F)CC1 | 2 µM (active)
30 | Cc1cccc(N(Cc2ccccc2)C(=O)c2ccccc2F)c1 | inactive
31 | CCC(C)Nc1oc(-c2ccc(COc3ccc(Cl)cc3)o2)nc1C#N (stereo unspecified) | inactive
32 | Cc1ccc(N2C(=O)C3N=NN(CC(=O)N4N=C(c5cccc6ccccc56)CC4c4ccccc4)C3C2=O)cc1 (stereo unspecified) | inactive
33 | CCN(CC)S(=O)(=O)c1ccc(NC(=O)c2cccnc2Cl)c(NC(=O)c2cccnc2Cl)c1 | 12.6 µM (active)
34 | COc1cc(NC(=O)c2cc3ccc4cccnc4c3[nH]2)cc(OC)c1OC | inactive
35 | CCOC(=O)c1c(NC(=O)c2cc(-c3ccc(Cl)cc3)on2)sc2c1CCCC2 | inactive
36 | COc1ccc(/C=C/C(=O)c2cc(Br)ccc(=O)c2O)cc1 | inactive
37 | N=c1n(Cc2ccc(Cl)cc2)c2ccccc2n1CC(O)c1ccco1 (stereo unspecified) | 12.6 µM (active)
38 | Cc1cc2oc3ccc(NCCC4CCCN4C)cc3c(=O)c2cc1C (stereo unspecified) | 10 µM (active)
39 | N=c1n(CCc2ccccc2)c2ccccc2n1Cc1ccccc1F | inactive
40 | CCOc1ccc(NC(=O)c2cc(S(=O)(=O)N3CCCC3)c[nH]2)cc1 | inactive
41 | CCc1ccc(NC(=O)c2cc3c(=O)n(Cc4cccnc4)ccc3nc2C)cc1 | inactive
42 | CCCc1cc(-c2nc(-c3ccc(C)cc3)cs2)ccn1 | 10 µM (active)
43 | O=C(c1ccco1)n1nc(-c2ccc(Cl)cc2)nc1NCc1ccccc1 | inactive
44 | C=COC(=O)N1CCN(/[N+]([O-])=N/Oc2ccc([N+](=O)[O-])cc2[N+](=O)[O-])CC1 | inactive
45 | O=C1C2C(c3ccccc3)CC=CC2C(c2ccoc2)N1Cc1ccccc1 (stereo unspecified) | inactive
46 | CCn1c(SCC(=O)N/N=C/C=C/c2ccccc2[N+](=O)[O-])nnc1-c1ccccc1 | inactive
47 | Cc1nc2c(OCc3ccc(Cl)cc3)cccn2c1N(C)Cc1cccs1 | inactive
48 | COc1ccc(-c2nc3cnccn3c2NC(C)(C)CC(C)(C)C)cc1O | inactive
49 | CCOC(=O)c1ccc(N2C(=O)c3n[nH]c(C)c3C2c2ccc(O)c(OC)c2)cc1 (stereo unspecified) | inactive
50 | COCCCn1c(=O)/c(=C/c2ccccc2OC(C)C)s/c1=C(\C#N)C(=O)Nc1ccc(C(=O)O)cc1 | 12.6 µM (active)
51 | COc1ccc(-n2nnc(-c3nsc(NC(=O)c4ccc(C)c(C)c4)n3)c2C)cc1Cl | inactive
52 | CC(C)(CNC(=O)Cc1ccc(Cl)cc1Cl)N1CCOCC1 | inactive

Row | Compound | Potency
53 | CNS(=O)(=O)c1ccc(NC(=O)Nc2ccc3c(c2)OCO3)cc1 | inactive
54 | O=C(CC1Nc2ccccc2NC1=O)Nc1ccccc1 (stereo unspecified) | 12.6 µM (active)
55 | CCCn1c(NCc2ccc(N(CC)CC)cc2)nc2ccccc21 | inactive
56 | O=C(Nc1cccc(-c2cccc(Cl)c2)c1)C1CCN(C2CCC2)CC1 | inactive
57 | Cc1ccc(CNC(=O)CCc2c(C)nc3c(c(C)nn3-c3ccccc3)c2C)cc1 | inactive
58 | Cc1cccc2c1N(CCOc1ccccc1)C(=O)C2=O | inactive
59 | N#Cc1ccc[n+](CC(=O)c2ccc(O)c(O)c2)c1 | inactive
60 | CCOC(=O)c1c(NC(=O)C2CCN(S(=O)(=O)c3ccc(Cl)cc3)CC2)sc2c1CCCC2 | inactive
61 | CN(N=O)c1ccc(C=C2c3ccccc3-c3ccccc32)cc1 | inactive
62 | CC(C)c1nnc(NC(=O)COC(=O)/C=C/c2ccc([N+](=O)[O-])cc2)s1 | inactive
63 | O=S1(=O)CCC(NC(=S)SCc2ccccc2Br)C1 (stereo unspecified) | inactive
64 | OCC(O)C(O)C(O)C(O)C=Nc1ccc(/C=C/c2ccnc3ccccc23)cc1 (stereo unspecified) | inactive
65 | COc1ccc(CN(C(=O)CSc2nnc(-c3ccc(OC)c(OC)c3)o2)c2ccc(F)cc2)cc1 | inactive
66 | CCOCCCNC(=O)c1c(NC(=O)c2nc(SC)ncc2Cl)sc2c1CCCC2 | inactive
67 | Cc1ccc(N(Cc2ccccc2O)C(=O)c2ccccc2F)cc1 | inactive
68 | CCOc1ccc(-c2nonc2NC(=O)c2oc3ccc(C)cc3c2C)cc1OCC | inactive
69 | O=C(/C=C/c1ccccc1)Nc1cc(-c2nc3cc(Cl)ccc3o2)ccc1Cl | inactive
70 | Cc1ccc(CCNC(=O)Cn2c(-c3cccs3)cc3cc(F)ccc32)cc1 | inactive
71 | CN(CCC#N)c1ccc(C=O)cc1 | inactive
72 | O=C(c1ccc2ccccc2n1)N1CCN(c2ccccc2Cl)CC1 | inactive
73 | CCOCCCNC(=O)c1cn(CC)c2ccc(S(=O)(=O)N3CCc4ccccc4C3)cc2c1=O | inactive
74 | CCc1ccc(CNC(=O)C2CCN(c3nnc(C)c4c(C)n(-c5ccc(C)cc5)nc34)CC2)cc1 | inactive
75 | Cc1nc2c(OCc3cccc(Cl)c3)cccn2c1N(C)CC1CC1 | inactive
76 | Cc1ccc(S(=O)(=O)N2CCN(c3nc(-n4cnc5ccccc54)nc4ccccc34)CC2)cc1 | inactive
77 | COc1ccc2c(c1)c(=O)c(C(=O)c1ccccc1)cn2CC(=O)Nc1ccc2c(c1)OCCO2 | inactive
78 | CCOc1ccccc1N(CC)C(=O)Nc1cn(C)c(=O)c2ccccc12 | inactive

Row | Compound | Potency
79 | COc1cccc(CNC(=O)c2ccc3c(c2)sc2nc(-c4cccc(OC)c4)cn23)c1 | inactive
80 | O=C(NC(c1ccc(-c2ccccc2)cc1)c1cnccn1)C1CCN(CCOc2ccc(Cl)cc2Cl)CC1 (stereo unspecified) | inactive
81 | O=C(CSc1nnc(-c2ccncc2)n1-c1ccccc1)Nc1ccc(Cl)c(Cl)c1 | inactive
82 | CCC(C)N(c1ccc(/C=C/c2ccnc3ccccc23)cc1)C(C)CC (stereo unspecified) | inactive
83 | C=C1C=C(C(F)F)n2ncc(C(=O)NCCc3ccccc3OC)c2N1 | inactive
84 | Cc1ccc(SCC(CC(C)C)N2CCN(CCc3ccccc3)CCC2=O)cc1 (stereo unspecified) | inactive
85 | COc1cc(SC#N)ccc1N=Cc1c(C)[nH]n(-c2ccc(C)cc2)c1=O | 12.6 µM (active)
86 | COC(=O)c1c(NC(=O)c2ccc(S(=O)(=O)N3CCOCC3)cc2)sc2c1CCN(C(C)C)C2 | inactive
87 | CCOC(=O)/C(=C\c1ccc([N+](=O)[O-])cc1)C(=O)c1cc(C(C)=O)c(Nc2ccccc2)s1 | 5.01 µM (active)
88 | CCOC(=O)c1c(C)[nH]c(CCC(=O)NCCCN2CCN(c3cc(C)ccc3C)CC2)c1C | inactive
89 | CCN(CC)c1ccc(NC(=O)CN2CCN(CC(=O)Nc3ccc(Cl)cc3)CC2)cc1 | inactive
90 | CCCn1nc(C(=O)NNC(=O)CSCC(=O)Nc2cc(C)on2)c2ccccc2c1=O | 11.2 µM (active)
91 | COc1ccc(C(=O)Nc2ccc3nc(N4CCCCC4)cc(C)c3c2)cc1OC | inactive
92 | Cc1ccc(S(=O)(=O)/N=C2\C=C(NS(=O)(=O)c3ccc(C)cc3)C(=O)c3ccccc32)cc1 | inactive
93 | Cc1cc(F)ccc1NS(=O)(=O)c1ccc(-n2cccn2)cc1 | inactive
94 | Cc1cccc(-n2c(SCC(N)=O)nc3c(oc4ccccc43)c2=O)c1 | inactive
95 | S=C(NCCCc1cnc[nH]1)NCCCN(Cc1ccc(Cl)c(Cl)c1)c1ccc(Br)cn1 | 10 µM (active)
96 | O=C(O)CCS(=O)(=O)c1ccc(-c2ccccc2)cc1 | inactive
97 | CCCCCCn1nnc2sc(-c3ccccc3)cc2c1=O | inactive
98 | COc1ccc(CCN2C(=O)c3[nH]nc(-c4ccccc4O)c3C2c2ccc(C)cc2)cc1OC (stereo unspecified) | inactive
99 | COc1ccc(C2=Nn3c(nnc3-c3ccccc3OC)SC2)cc1OC1CCCC1 | 17.8 µM (active)
100 | Cc1nnc(N2CCCC(C(=O)NCCN(C)C)C2)c2nn(-c3ccccc3)c(C)c12 (stereo unspecified) | inactive
101 | Cc1ccc(CCNC(=O)c2ccc(CS(=O)(=O)Cc3cccc(C)c3)o2)cc1 | inactive

From PubChem BioAssay AID588856 (National Center for Advancing Translational Sciences (NCATS), 2011)
